Results on 8 molecules are retold here after PubChem BioAssay (NCI).

The structures appear in SMILES notation. Compounds without any hit were thinned out: in the full panel of roughly 83,000, 20% have a hit.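 96-well plates, one dose, 48 hours. Percent growth reported; active if below 10.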 A number with no mark means an inactive call. Activity calls are given as the source filed them.

Some test systems named below: NCI-H23 lung; NCI-H226 lung; NCI-H322M lung; HOP-62 NSCLC; NCI-H460 lung; HOP-92 NSCLC; NCI-H522 lung; A549/ATCC NSCLC; 786-0 renal; COLO 205 colon; DU-145 prostate; K-562 leukemia; MALME-3M melanoma; MDA-MB-231 breast; RXF 393 renal; SF-268 CNS; SF-295 CNS; SF-539 CNS; UACC-257 melanoma; M14 melanoma.
Test in all cases: NCI-60 one-dose screen, 48 h (100 = growth as untreated, 0 = no growth, -100 = all killed)
Holding throughout (details): 10 µM unless noted

Regarding `O=C(O)CCCn1c(SCc2c(Cl)cccc2Cl)nc2ccsc2c1=O`, the growth was 33.6% in the test on NCI-H23 lung; 43.4% with NCI-H226 lung; 48.3% in the test on NCI-H322M lung; 45.2% in the test with HOP-62 NSCLC; 10.2% with NCI-H460 lung; 24.5% with HOP-92 NSCLC. Moreover, the growth in the test with NCI-H522 lung is -3.68% (active); in the test with A549/ATCC NSCLC, 34.4%; with 786-0 renal, 23.9%; with COLO 205 colon it was 3.82% (active); in the test on DU-145 prostate, 3.54% (active); in the test with K-562 leukemia, 9.27% (active). Moreover, the growth is 47.7% in the test on MALME-3M melanoma; 42% in the test on MDA-MB-231 breast; -27.9% (active) in the test with RXF 393 renal; 39.5% in the test on SF-268 CNS; 14.6% with SF-295 CNS; -20.1% (active) with SF-539 CNS. For the same molecule, the values for the growth with UACC-257 melanoma and with M14 melanoma were 68.4% and -11.1% (active), respectively.

With `CC1CN=C(c2cccc(-c3ccc(-c4ccccc4)o3)c2)N1` (stereo not given), the growth with NCI-H23 lung was 27.6%; with NCI-H226 lung it was 30%; with NCI-H322M lung, 4.39% (active); in the test with HOP-62 NSCLC it was 39.9%; in the test with NCI-H460 lung, -25.5% (active); with HOP-92 NSCLC, -13.1% (active). Further, the growth is -64.5% (active) in the test on NCI-H522 lung; 12.2% in the test on A549/ATCC NSCLC; -43.6% (active) with 786-0 renal; -82.6% (active) in the test with COLO 205 colon; 37.4% with DU-145 prostate; -38.2% (active) in the test with K-562 leukemia. Besides, the growth in the test on MALME-3M melanoma is -85.2% (active); in the test with MDA-MB-231 breast, -51.5% (active); with RXF 393 renal, -67.8% (active); with SF-268 CNS, 3.07% (active); in the test on SF-295 CNS, -49.1% (active); in the test on SF-539 CNS, -72.2% (active). The growth with UACC-257 melanoma was -58.5% (active); with M14 melanoma, -67.2% (active).

In the case of `Cc1ncc(C(=O)Nc2ccc(CN3CCN(C)CC3)c(C(F)(F)F)c2)cc1C#Cc1cnc(N)c2ccncc12`, the growth in the test on NCI-H23 lung was -65% (active); with NCI-H226 lung it was -5.01% (active); in the test with NCI-H322M lung it was -32.5% (active); in the test on HOP-62 NSCLC, -54.8% (active); in the test with NCI-H460 lung, -65.5% (active); in the test on HOP-92 NSCLC it was -52.2% (active). Also, the growth in the test on NCI-H522 lung was -79% (active); in the test on A549/ATCC NSCLC it was -40.4% (active); in the test on 786-0 renal it was -45% (active); in the test on COLO 205 colon, -84.1% (active); in the test with DU-145 prostate, -50.5% (active); with K-562 leukemia it was -32.5% (active). The growth is -72.9% (active) in the test on MALME-3M melanoma; -47.9% (active) in the test on MDA-MB-231 breast; -87.7% (active) in the test on RXF 393 renal; -37.5% (active) with SF-268 CNS; -45.4% (active) in the test with SF-295 CNS; -86.6% (active) with SF-539 CNS. Besides, the growth with UACC-257 melanoma was -75.2% (active); with M14 melanoma it was -63.7% (active).

On to `COc1cccc(NC(=O)c2cccc(C3CCc4c(cc(OC)c(OC)c4OC)O3)c2)c1` (stereo not given), for which the growth in the test with NCI-H23 lung is 73.9%; in the test with NCI-H226 lung it was 53.7%; in the test on NCI-H322M lung, 54.2%; in the test on HOP-62 NSCLC it was 85.2%; with NCI-H460 lung it was 84%; in the test with HOP-92 NSCLC, 26.3%. For the same molecule, the growth is 53.1% in the test with NCI-H522 lung; 70.8% with A549/ATCC NSCLC; 86.6% in the test on 786-0 renal; 80.2% in the test with COLO 205 colon; 79.6% in the test with DU-145 prostate; 35.6% in the test with K-562 leukemia. Moreover, the growth is 72.7% with MALME-3M melanoma; 32.2% in the test on MDA-MB-231 breast; 88.9% in the test with RXF 393 renal; 91.2% in the test with SF-268 CNS; 70.9% with SF-295 CNS; 92% in the test on SF-539 CNS. The values for the growth with UACC-257 melanoma and in the test with M14 melanoma were 78.1% and 56.9%, respectively.

As to `O=C(N/N=C/c1ccc(O)cc1O)c1ccc(Nc2ccnc(C(F)(F)F)c2)cc1`, the growth in the test with NCI-H23 lung is 52.4%; in the test on NCI-H226 lung, 16.8%; with NCI-H322M lung, -3.47% (active); in the test with HOP-62 NSCLC, 31.1%; in the test on NCI-H460 lung, 24.6%; in the test with HOP-92 NSCLC, 40.9%. The growth in the test on NCI-H522 lung was 44.2%; in the test on A549/ATCC NSCLC, 80.6%; with 786-0 renal it was 33.7%; in the test on COLO 205 colon it was 9.64% (active); in the test on DU-145 prostate, 53.5%; in the test with K-562 leukemia, 74.9%. Also, the growth is 46.6% with MALME-3M melanoma; 46.1% with MDA-MB-231 breast; 95.3% with RXF 393 renal; 41.1% in the test on SF-268 CNS; 47.8% with SF-295 CNS; 27.6% with SF-539 CNS. Also, the growth with UACC-257 melanoma was 44.6%; in the test with M14 melanoma, 36.1%.

For `COc1ccc(-c2cc(C(=O)N3N=C(c4ccc(N)cc4)CC3c3ccccc3)c3ccccc3n2)cc1` (stereo not given), the growth was 56.7% in the test on NCI-H23 lung; 77.3% with NCI-H226 lung; 47.1% in the test on NCI-H322M lung; 30.6% in the test with HOP-62 NSCLC; 18.2% with NCI-H460 lung; 34.5% in the test with HOP-92 NSCLC. Also, the growth is 23.7% in the test with NCI-H522 lung; 39.4% in the test on A549/ATCC NSCLC; 37.3% in the test with 786-0 renal; 10.8% in the test on COLO 205 colon; 21.8% in the test with DU-145 prostate; 19.8% in the test with K-562 leukemia. Besides, the growth in the test with MALME-3M melanoma is 54.6%; in the test on MDA-MB-231 breast, 62.9%; with RXF 393 renal, 51.1%; in the test on SF-268 CNS, 51.5%; in the test with SF-295 CNS, 6.86% (active); in the test with SF-539 CNS it was 13.4%. The values for the growth in the test on UACC-257 melanoma and in the test on M14 melanoma were 47.2% and 17.2%, respectively.

Turning to `N#C/C(=C\c1ccc(-c2ccc(Cl)cc2)o1)c1ccc(Cl)cc1`, the growth was 63.2% in the test with NCI-H23 lung; 30% with NCI-H226 lung; 69.2% in the test on NCI-H322M lung; 46.8% in the test on HOP-62 NSCLC; 10.3% in the test on NCI-H460 lung; 5.34% (active) in the test with HOP-92 NSCLC. Further, the growth in the test with NCI-H522 lung is 81%; in the test with A549/ATCC NSCLC it was 35.4%; in the test on 786-0 renal, -0.442% (active); with COLO 205 colon, 77.1%; with DU-145 prostate, 82.1%; in the test on K-562 leukemia, 82.4%. In addition, the growth was 62.9% in the test with MALME-3M melanoma; 32.6% in the test with MDA-MB-231 breast; 62.8% in the test with RXF 393 renal; 81.2% in the test on SF-268 CNS; 51.9% with SF-295 CNS; 56.9% with SF-539 CNS. Besides, the growth was 100% with UACC-257 melanoma and 81.4% with M14 melanoma.

For `CC(C)CN1CC(C(=O)Nc2ccc3c(c2)-c2ccccc2C3)CC1=O` (stereo not given), the growth in the test with NCI-H23 lung was 81% [50 µM]; in the test with NCI-H226 lung, 64.9% [50 µM]; in the test with NCI-H322M lung it was 69.6% [50 µM]; in the test with HOP-62 NSCLC, 50.7% [50 µM]; in the test on NCI-H460 lung, 81.8% [50 µM]; in the test with HOP-92 NSCLC, 58.5% [50 µM]. Also, the growth is 51.3% [50 µM] with NCI-H522 lung; 78.7% [50 µM] in the test on A549/ATCC NSCLC; 70.7% [50 µM] with 786-0 renal; 87.7% [50 µM] in the test on COLO 205 colon; 80% [50 µM] with DU-145 prostate; 64.7% [50 µM] in the test with K-562 leukemia. Besides, the growth is 58.7% [50 µM] with MALME-3M melanoma; 55.9% [50 µM] with MDA-MB-231 breast; 79.7% [50 µM] with RXF 393 renal; 60.8% [50 µM] in the test with SF-268 CNS; 76.1% [50 µM] in the test on SF-295 CNS; 72% [50 µM] with SF-539 CNS. In addition, the growth in the test on UACC-257 melanoma was 39.9% [50 µM]; in the test with M14 melanoma, 77.4% [50 µM].
